hcDAF12 agonist: activates DAF-12 receptor from parasite H. contortus. activation, % at 6.8 µM. hit rate 1.4% among 370,000. HEK293 hcDAF-12 lit1-tk-luc reporter, luminescence; 0% DMSO, 100% Δ7-dafachronic acid. AID 652067;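 active = activation above the mean of all tested compounds plus 3 SD, cut at about 5.5% in these data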;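 also: 100% = response to 3 µM Δ7-dafachronic acid high control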
ssDAF-12 act: activators of S. stercoralis DAF-12 nuclear receptor; HEK293 ssDAF-12/GRIP1 lit1-tk-luc reporter, luminescence; % of 3 µM dafachronic acid response; activation, % at 6.8 µM; hit rate 1% among 370,000;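 active = activation above the mean over all tested compounds plus 3 SD, cut at about 0.9% in these data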;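 also: 0% = DMSO-only wells and 100% = 3 µM delta7-dafachronic acid wells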
DAX1 inh-1: blocks DAX1 repression of SF-1 activated StAR promoter; HEK293T StAR-luciferase reporter, SF-1/DAX-1 repression relief; inhibition, % at 6.8 µM; hit rate 1.1% among 370,000; AID 652010;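 active = inhibition above the mean over all tested compounds plus 3 SD, cut at about 3.6% in these data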;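 also: 0% = DAX-1 cells with DMSO and 100% = cells lacking DAX-1 with DMSO; higher inhibition means more luminescence from relief of DAX-1 repression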
hgDAF-12 ag: hgDAF-12 agonism, primary luciferase screen; HEK293 GAL4-hgDAF12 UAS-luciferase reporter, agonist luminescence; normalized to butyrate control; AID 687014; hit rate 1.8% among 370,000; activation, % at 6.8 µM;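 active = activation above a cutoff set at the mean of all screened compounds plus 3 SD, cut at about 10% in these data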;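 also: 0% = DMSO wells and 100% = sodium butyrate wells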
DAX1 inh-2: inhibitors of human orphan nuclear receptor DAX1 (NR0B1); P51843; HEK293 Gal4-DAX1 luciferase reporter, luminescence; inhibition, % at 6.75 µM; hit rate 0.99% among 340,000;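 active = inhibition above the mean over all tested compounds plus 3 SD, cut at about 4.2% in these data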;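 also: 0% = DAX1-transfected cells with DMSO and 100% = empty-vector control cells with DMSO; inhibition shows as a rise in luminescence from relieved DAX1 repression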
Target sequence (P51843 207-470 limits assumed): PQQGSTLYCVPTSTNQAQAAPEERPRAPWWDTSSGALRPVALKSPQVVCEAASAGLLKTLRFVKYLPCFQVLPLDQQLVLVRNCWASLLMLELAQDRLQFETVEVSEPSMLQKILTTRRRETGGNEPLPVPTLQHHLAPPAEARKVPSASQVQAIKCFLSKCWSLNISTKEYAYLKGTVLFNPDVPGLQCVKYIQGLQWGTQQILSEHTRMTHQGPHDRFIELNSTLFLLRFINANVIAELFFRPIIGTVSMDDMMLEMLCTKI
Active calls of the source: *; / = no result given. Shown are actives, neighbours in structure and some others; about 4.1% of the full set was active somewhere.

SMILES | hcDAF12 agonist | ssDAF-12 act | DAX1 inh-1 | hgDAF-12 ag | DAX1 inh-2
Cn1nnc(-c2ccc(OCc3ccccc3F)cc2)n1 | 2 | 1.0* | 3.8* | 9 | 2
Cc1ccc(O)c(C(=O)CC(=O)c2ccc(C(C)(C)C)cc2)c1 | 1 | -1 | 1 | 11* | 3
O=C(Nc1cccn2nc(COCCO)nc12)C(c1ccccc1)c1ccccc1 | -1 | -1 | 0 | -1 | /
NC(=O)C(=O)N/N=C/c1c[nH]c2ccc(Br)cc12 | 0 | 0 | 0 | 0 | 4.5*
CC(=O)Nc1ccc(CNc2ncnc3ccc(-c4c(C)noc4C)cc23)cc1 | 6.3* | 1.2* | 2 | -1 | 4
CCn1ncc(C(=O)Nc2cc(C)on2)c1C | 1 | -1 | 1 | 12* | 2
O=S1(=O)CC2c3ccc(F)cc3CN2CN1CCc1ccccc1 (stereo unspecified) | 0 | 0 | -1 | 3 | /
COc1ccccc1Cc1c(-c2ccc(C)cc2)nc2c3ccccc3ccn12 | 1 | 0 | 0 | 0 | /
COc1ccccc1C(=O)NC(=S)NNC(=O)c1sc2ccccc2c1Cl | 3 | 0 | 0 | 0 | 1
Cc1ccc(NC(=O)c2cncc(Br)c2)cc1S(=O)(=O)N(C)C | 1 | 1.4* | 3 | 7 | 1
COc1cc(C(=O)N/C(=C\c2cn(S(=O)(=O)N(C)C)c3ccccc23)C(=O)NCCCO)cc(OC)c1OC | 0 | -1 | 0 | 1 | 1
COc1ccc(C)c2sc(=NC(=O)c3ccc(C(C)=O)cc3)n(C)c12 | 2 | 0 | 2 | 13* | 4.7*
O=C1CCCCC1(c1ccccc1)c1ccccc1 | 0 | -1 | 0 | 1 | -1
C=C(c1ccccc1)c1ccc(N(C)C)cc1 | -1 | -1 | 0 | 2 | 0
COc1cccc(C2c3[nH]c4ccccc4c3CCN2Cc2cnc(C)s2)c1OC (stereo unspecified) | 3 | 1.1* | 0 | 0 | 0
COC(=O)N(C)C[C@@H]1OCc2ccccc2-c2c(n(C)c3ccccc23)C(=O)N([C@H](C)CO)C[C@@H]1C | 0 | -1 | 3.8* | -3 | 1
O=C(Nc1ccc(F)cc1)c1ccccc1F | 6.3* | -1 | 2 | 4 | 1
CCOC(=O)c1sc(=NC(=O)c2ccc(OC(C)C)cc2)n(C)c1C | 1 | -2 | 2 | 1 | 0
C=CCn1c(SCC(=O)N2CCN(C(=O)OCC)CC2)nc2c([nH]c3ccccc32)c1=O | 5 | 1 | 1 | -1 | 1
O=C(OCc1cn(Cc2cc(F)cc(F)c2)nn1)N1CCOCC1 | 1 | -2 | 0 | -2 | /
COc1cc(OC)cc(C(=O)Nc2sc3c(c2C(N)=O)CCC3)c1 | 1 | 1.1* | 0 | 7 | 1
O=Cc1ccc(OCc2ccccn2)cc1 | 1 | -1 | 0 | 11* | 1
O=C(COc1ccc2c(c1)OCO2)Nc1ccccc1F | 4 | 0 | 3 | 13* | 4
N#CCCN(Cc1cccnc1)C(=S)NC(=O)c1ccccc1 | 2 | -1 | -1 | 1 | 4.6*
O=C(CSc1ccccc1)Nc1nccs1 | 1 | 0 | 0 | 6 | -1
SMILES | hcDAF12 agonist | ssDAF-12 act | DAX1 inh-1 | hgDAF-12 ag | DAX1 inh-2
NC(=O)CSc1nnc(-c2ccc3c(c2)OCO3)o1 | 3 | 2.8* | 3 | 13* | /
CCC1CCCCN1CC(=O)c1c(C)[nH]c2cc(C)ccc12 (stereo unspecified) | 5.8* | -1 | 0 | 0 | 4
S=C(NNC(=S)Nc1ccc(Cl)cc1)NNc1ccccc1 | 1 | 0 | 0 | 9 | 2
CCCN1CCCCC(NC(=O)c2c(F)cccc2F)C1=O (stereo unspecified) | 1 | -1 | 0 | 2 | /
COc1ccccc1Cc1c(-c2cccc(Cl)c2)nc2ccc(Cl)cn12 | 4 | 0 | 1 | 3 | /
C#CCOCCOCCOCCNc1nc(N2CCN(C(=O)[C@H](CCCCN)n3cc(CN)nn3)CC2)nc(N2CCN(C(=O)[C@H](CCCCN)n3cc([C@@H](N)CC(N)=O)nn3)CC2)n1 | 0 | -1 | 0 | -1 | 0
CCc1cc2c(nc1CC)CCCN2S(=O)(=O)c1ccc(C#N)cc1 | -2 | -2 | -2 | 0 | /
Clc1ccc(CSc2nnc(-c3ccccn3)n2Cc2cccs2)cc1Cl | 1 | 0 | 4.2* | 1 | /
Cc1ccc2c(c1)N(C(=O)CCC(=O)N1CCC(C(N)=O)CC1)CCO2 | 1 | 1.3* | 1 | 1 | 0
CCOC(=O)c1nn(-c2ccccc2)cc1O | 1 | -1 | 1 | 0 | 1
COc1ccc(-c2cc3ncc(C(C)=O)c(C)n3n2)cc1 | 5 | 0 | 1 | 8 | 4.4*
O=C(NCCCN1CCN(c2ccc(F)cc2)CC1)NCc1ccccc1 | 2 | -1 | 0 | -3 | /
Cc1n(-c2ccccc2)c2ccc(Cl)cc2[n+]1CCO | -1 | -1 | 0 | 12* | 1
CC(OC(=O)c1ccccn1)C(=O)Nc1ccc2c(c1)OCCO2 (stereo unspecified) | 0 | -1 | -2 | 11* | 1
Cc1cccc2c(=O)c(C(=O)NCCc3ccccc3)c[nH]c12 | 0 | -1 | 0 | 0 | -1
COC(=O)c1ccc2nc(-c3ccccc3)c(Cc3cccc(Cl)c3)n2c1 | 4 | 1.2* | 2 | 9 | /
COc1cc2ccccc2nn1 | 2 | -1 | 0 | 1 | 1
CC(=O)Nc1cccc(-c2nnc(-c3ccccc3)o2)c1 | 0 | -1 | 0 | 12* | -1
CC(C)NC(=O)N[C@@H]1C[C@@H]2O[C@@H](CO)CC[C@@H]2O[C@@H]1CCc1ccc(-c2ccccc2F)cc1 | -3 | -1 | -1 | 3 | /
CC(C)[C@H](NC(=O)CC1CCCC1)C(=O)N1CCC[C@H]1C(=O)NCCc1ccccc1Cl | -1 | -1 | 0 | -2 | /
CCc1nnc(NC(=O)c2ccc(C)o2)s1 | 1 | 0 | 3 | 6 | 0
COc1ccccc1-n1cnnc1SCC(=O)Nc1cccnc1Cl | 1 | -1 | 0 | 2 | 0
C[C@H](O)[C@@H]1CN2CCc3ccc(N4CCOCC4)cc3[C@@H]2C[C@@H]1N(C)C(=O)c1ccccc1F | -1 | -1 | -1 | 4 | /
Cc1ccc(S(=O)(=O)N2c3ccccc3C[C@H]2CC=C(c2ccccc2)c2ccccc2)cc1 | 3 | -1 | / | 2 | /
